According to paper PMC7862700, “An all-to-all approach to the identification of sequence-specific readers for epigenetic DNA modifications on cytosine”:

Columns and labels:
Assay in all cases: DAPPL (digital affinity profiling via proximity ligation, sequencing); 10 mM Tris-HCl pH 7.5, 50 mM NaCl, 1 mM DTT, 4% glycerol, room temperature, 30 min; GST-TFs on glutathione beads, 16-mer random dsDNA library, 0.1% formaldehyde crosslink after washing; high values mean tight binding
Settings in all cases: protein: recombinant; tags: N-terminal GST; dsDNA, one strand shown
FLI1 = target: T1, FLI1 (Homo sapiens, UniProt Q01543 1-452)
T1 sequence: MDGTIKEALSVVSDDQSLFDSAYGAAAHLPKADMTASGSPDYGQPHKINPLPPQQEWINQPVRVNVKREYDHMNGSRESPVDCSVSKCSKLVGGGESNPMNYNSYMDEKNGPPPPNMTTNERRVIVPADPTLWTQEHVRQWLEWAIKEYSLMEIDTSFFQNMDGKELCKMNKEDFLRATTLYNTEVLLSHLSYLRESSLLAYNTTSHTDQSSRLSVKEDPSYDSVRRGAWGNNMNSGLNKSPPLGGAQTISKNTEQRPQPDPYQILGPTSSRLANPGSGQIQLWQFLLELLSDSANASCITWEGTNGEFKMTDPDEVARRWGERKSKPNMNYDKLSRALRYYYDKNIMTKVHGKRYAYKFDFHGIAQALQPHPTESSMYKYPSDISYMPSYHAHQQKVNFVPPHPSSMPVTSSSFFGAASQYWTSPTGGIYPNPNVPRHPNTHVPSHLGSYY
Outline: (§1)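 After expression in yeast as GST fusions, human transcription factors were bound to glutathione beads, DNA-barcoded and mixed with a tag-only sample. The pools were incubated with 200 nmole of a 16-mer random double-stranded DNA library in Tris/NaCl/DTT/glycerol buffer (30 min, room temperature), washed and crosslinked with 0.1% formaldehyde. Proximity ligation with BsaI/T4 ligase ran for 1 h at 37 °C, before PCR amplification and sequencing on an Illumina NextSeq500. Binding signal is a hexamer's read frequency for a factor divided by its frequency for the tag-only sample.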

ELK1 = target: T2, ELK1 (Homo sapiens, UniProt P19419 1-428)
T2 sequence: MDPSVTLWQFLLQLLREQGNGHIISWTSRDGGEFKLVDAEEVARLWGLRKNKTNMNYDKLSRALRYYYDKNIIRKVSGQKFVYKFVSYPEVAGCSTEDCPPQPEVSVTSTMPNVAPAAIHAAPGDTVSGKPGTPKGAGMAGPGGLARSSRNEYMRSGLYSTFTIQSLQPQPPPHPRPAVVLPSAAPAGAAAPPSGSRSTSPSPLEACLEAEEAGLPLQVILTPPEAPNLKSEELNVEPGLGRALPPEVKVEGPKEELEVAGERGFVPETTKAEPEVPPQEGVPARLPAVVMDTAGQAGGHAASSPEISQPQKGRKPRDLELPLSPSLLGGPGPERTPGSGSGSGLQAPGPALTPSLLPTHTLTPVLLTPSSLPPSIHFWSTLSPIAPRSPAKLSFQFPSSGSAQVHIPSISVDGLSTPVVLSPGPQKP
Outline: as §1

GABPA = target: T3, GABPA (Homo sapiens, UniProt Q06546 1-454)
T3 sequence: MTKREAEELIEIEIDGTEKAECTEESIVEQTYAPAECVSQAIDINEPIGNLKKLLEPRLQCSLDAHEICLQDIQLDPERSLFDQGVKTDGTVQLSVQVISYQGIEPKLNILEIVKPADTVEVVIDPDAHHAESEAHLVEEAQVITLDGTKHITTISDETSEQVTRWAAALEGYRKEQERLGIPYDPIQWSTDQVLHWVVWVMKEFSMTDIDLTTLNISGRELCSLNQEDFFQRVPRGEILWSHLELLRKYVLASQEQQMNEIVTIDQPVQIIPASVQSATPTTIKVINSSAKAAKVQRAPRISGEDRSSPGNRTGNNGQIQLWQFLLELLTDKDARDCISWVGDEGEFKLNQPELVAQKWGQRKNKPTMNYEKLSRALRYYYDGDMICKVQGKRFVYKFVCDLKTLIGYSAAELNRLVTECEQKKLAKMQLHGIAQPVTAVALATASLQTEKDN
Outline: as §1

ERG = target: T4, ERG (Homo sapiens, UniProt P11308 1-479)
T4 sequence: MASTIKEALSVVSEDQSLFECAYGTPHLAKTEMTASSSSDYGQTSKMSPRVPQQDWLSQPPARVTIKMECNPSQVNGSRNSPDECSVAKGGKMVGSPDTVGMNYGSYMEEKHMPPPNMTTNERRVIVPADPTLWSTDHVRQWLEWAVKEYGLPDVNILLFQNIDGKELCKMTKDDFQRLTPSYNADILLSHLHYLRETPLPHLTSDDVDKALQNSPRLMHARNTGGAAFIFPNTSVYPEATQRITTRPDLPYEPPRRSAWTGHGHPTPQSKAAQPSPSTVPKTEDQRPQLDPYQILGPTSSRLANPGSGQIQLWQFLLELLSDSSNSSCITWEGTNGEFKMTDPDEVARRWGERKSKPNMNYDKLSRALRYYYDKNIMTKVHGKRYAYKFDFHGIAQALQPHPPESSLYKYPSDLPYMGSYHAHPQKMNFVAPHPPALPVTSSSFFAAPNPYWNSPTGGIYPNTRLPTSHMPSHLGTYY
Outline: as §1

ELF1 = ELF1 (Homo sapiens, UniProt P32519 1-619)
Outline: as §1

EHF = target: T5, EHF (Homo sapiens, UniProt Q9NZC4 1-300)
T5 sequence: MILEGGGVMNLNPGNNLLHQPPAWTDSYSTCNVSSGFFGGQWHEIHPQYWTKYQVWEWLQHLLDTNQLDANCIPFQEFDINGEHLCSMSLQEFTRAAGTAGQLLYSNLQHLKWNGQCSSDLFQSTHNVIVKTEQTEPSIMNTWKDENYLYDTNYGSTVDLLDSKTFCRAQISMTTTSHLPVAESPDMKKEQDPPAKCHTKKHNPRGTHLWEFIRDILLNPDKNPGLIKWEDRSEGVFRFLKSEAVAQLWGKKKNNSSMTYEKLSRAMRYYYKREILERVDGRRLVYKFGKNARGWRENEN
Outline: as §1

SPIB = SPIB (Homo sapiens, UniProt Q01892 1-262)
Outline: as §1

FEV = target: T6, FEV (Homo sapiens, UniProt Q99581 1-238)
T6 sequence: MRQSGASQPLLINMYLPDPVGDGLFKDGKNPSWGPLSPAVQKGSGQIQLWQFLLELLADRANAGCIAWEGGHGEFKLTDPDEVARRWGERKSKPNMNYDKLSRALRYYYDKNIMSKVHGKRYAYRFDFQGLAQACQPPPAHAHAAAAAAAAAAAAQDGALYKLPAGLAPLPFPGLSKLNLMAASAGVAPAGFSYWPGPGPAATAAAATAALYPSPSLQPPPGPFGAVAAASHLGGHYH
Outline: as §1

ETV5 = ETV5 (Homo sapiens, UniProt P41161 1-510)
Outline: as §1

SPIC = target: T7, SPIC (Homo sapiens, UniProt Q8N5J4 1-248)
T7 sequence: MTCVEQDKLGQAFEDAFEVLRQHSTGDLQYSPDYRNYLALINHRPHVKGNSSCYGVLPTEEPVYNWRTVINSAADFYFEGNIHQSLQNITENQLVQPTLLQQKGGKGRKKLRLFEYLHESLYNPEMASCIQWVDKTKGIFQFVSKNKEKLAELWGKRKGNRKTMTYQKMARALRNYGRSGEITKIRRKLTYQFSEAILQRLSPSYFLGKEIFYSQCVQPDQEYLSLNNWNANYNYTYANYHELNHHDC
Outline: as §1

ELF4 = ELF4 (Homo sapiens, UniProt Q99607 1-663)
Outline: as §1

ELK4 = target: T8, ELK4 (Homo sapiens, UniProt P28324-2 1-405)
T8 sequence: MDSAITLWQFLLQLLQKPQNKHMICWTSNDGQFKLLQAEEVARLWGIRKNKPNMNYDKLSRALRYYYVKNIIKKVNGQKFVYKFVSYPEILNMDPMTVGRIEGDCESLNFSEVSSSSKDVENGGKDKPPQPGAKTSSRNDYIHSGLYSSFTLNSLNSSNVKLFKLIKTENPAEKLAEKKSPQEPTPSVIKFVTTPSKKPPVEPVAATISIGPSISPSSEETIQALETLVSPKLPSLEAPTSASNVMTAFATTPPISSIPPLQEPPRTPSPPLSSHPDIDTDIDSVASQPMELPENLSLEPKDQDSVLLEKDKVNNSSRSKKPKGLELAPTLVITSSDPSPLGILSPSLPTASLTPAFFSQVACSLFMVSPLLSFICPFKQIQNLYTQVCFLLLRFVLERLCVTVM
Outline: as §1

ETV2 = target: T9, ETV2 (Homo sapiens, UniProt O00321 1-342)
T9 sequence: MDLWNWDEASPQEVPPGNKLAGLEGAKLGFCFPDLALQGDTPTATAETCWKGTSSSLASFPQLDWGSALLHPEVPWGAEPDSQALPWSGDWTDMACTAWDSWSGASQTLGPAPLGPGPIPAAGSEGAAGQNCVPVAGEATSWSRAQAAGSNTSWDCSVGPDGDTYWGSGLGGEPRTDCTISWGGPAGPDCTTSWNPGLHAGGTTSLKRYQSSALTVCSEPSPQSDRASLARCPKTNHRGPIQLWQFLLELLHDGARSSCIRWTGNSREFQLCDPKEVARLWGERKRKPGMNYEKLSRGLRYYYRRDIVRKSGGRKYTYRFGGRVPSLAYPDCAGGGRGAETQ
Outline: as §1

ELF3 = target: T10, ELF3 (Homo sapiens, UniProt P78545 1-371)
T10 sequence: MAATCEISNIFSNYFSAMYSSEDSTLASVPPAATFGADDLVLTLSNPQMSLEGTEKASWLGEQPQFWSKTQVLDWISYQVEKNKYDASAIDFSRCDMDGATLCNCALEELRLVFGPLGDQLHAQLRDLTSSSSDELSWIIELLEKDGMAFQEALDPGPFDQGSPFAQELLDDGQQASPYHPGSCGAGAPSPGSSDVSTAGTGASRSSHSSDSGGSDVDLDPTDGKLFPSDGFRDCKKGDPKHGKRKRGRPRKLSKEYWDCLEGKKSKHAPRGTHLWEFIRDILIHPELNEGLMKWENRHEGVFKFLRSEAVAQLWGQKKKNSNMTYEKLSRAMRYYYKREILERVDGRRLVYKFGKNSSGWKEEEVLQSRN
Outline: as §1

CRX = CRX (Homo sapiens, UniProt O43186 1-299)
Outline: as §1

ETV1 = ETV1 (Homo sapiens, UniProt P50549 1-477)
Outline: as §1

SPI1 = SPI1 (Homo sapiens, UniProt P17947 1-270)
Outline: as §1

ELK3 = target: T11, ELK3 (Homo sapiens, UniProt P41970 1-407)
T11 sequence: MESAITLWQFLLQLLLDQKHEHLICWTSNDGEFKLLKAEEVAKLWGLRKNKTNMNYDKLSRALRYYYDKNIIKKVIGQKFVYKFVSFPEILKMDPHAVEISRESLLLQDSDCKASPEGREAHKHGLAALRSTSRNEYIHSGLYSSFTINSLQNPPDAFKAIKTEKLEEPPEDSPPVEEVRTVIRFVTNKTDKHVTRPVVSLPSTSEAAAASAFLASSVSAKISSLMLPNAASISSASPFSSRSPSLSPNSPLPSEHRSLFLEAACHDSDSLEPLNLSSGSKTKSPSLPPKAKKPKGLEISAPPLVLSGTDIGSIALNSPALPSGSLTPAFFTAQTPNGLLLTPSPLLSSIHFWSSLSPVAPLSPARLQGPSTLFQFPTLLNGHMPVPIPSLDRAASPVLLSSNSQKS
Outline: as §1

Chain of SPIB (Q01892 whole entry): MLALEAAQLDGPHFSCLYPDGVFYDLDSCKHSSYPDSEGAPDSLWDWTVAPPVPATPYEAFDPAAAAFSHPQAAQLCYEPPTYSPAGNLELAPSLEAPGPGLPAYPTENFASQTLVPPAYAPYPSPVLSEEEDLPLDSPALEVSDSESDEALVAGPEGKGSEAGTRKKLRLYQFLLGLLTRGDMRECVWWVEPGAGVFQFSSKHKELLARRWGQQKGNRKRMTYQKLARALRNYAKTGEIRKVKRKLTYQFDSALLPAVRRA
Chain of ETV5 (P41161 whole entry): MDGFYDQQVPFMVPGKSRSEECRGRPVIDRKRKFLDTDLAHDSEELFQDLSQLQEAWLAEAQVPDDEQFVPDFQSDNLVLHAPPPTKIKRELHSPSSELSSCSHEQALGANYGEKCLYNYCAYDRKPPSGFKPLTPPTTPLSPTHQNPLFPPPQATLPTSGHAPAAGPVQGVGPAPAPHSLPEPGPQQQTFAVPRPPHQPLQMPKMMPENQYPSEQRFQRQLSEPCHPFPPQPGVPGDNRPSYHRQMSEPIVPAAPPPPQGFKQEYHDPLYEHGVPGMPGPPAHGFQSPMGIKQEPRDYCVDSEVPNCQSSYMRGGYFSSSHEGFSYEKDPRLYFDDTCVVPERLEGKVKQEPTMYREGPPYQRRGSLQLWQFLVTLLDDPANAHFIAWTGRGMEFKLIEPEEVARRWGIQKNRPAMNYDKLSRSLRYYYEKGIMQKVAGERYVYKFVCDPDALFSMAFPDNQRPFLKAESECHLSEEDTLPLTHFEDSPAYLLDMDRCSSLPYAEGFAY
Chain of ETV1 (P50549 whole entry): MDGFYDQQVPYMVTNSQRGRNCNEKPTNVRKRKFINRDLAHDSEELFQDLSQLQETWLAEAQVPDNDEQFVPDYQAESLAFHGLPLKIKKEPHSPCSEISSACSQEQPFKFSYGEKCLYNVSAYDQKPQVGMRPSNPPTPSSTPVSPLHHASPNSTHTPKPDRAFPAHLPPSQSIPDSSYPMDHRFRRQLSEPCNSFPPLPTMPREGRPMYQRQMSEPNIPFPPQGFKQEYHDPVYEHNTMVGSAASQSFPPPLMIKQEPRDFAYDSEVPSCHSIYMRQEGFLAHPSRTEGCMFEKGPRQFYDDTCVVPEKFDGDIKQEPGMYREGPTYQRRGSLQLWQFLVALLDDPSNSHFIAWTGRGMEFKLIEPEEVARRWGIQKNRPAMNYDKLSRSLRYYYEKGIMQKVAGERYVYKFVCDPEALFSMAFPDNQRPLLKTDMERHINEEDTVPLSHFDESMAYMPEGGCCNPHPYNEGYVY
Chain of ELF4 (Q99607 whole entry): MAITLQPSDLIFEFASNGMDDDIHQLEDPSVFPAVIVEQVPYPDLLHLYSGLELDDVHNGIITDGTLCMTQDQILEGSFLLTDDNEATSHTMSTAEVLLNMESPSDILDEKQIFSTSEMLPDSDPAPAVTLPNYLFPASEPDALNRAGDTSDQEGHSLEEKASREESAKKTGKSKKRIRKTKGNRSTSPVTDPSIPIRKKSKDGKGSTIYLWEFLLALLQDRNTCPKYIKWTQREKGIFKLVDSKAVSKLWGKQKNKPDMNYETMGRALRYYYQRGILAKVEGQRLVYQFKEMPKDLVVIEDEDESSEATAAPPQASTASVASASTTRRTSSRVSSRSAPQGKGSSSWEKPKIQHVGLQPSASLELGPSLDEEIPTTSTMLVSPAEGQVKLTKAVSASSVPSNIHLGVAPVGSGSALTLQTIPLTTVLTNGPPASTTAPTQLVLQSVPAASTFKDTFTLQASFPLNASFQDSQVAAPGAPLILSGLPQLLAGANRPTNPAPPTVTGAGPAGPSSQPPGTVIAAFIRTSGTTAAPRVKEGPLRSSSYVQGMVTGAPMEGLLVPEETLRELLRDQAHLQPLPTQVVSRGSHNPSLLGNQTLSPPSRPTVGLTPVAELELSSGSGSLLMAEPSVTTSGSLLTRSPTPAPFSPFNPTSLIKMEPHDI
Chain of ELF1 (P32519 whole entry): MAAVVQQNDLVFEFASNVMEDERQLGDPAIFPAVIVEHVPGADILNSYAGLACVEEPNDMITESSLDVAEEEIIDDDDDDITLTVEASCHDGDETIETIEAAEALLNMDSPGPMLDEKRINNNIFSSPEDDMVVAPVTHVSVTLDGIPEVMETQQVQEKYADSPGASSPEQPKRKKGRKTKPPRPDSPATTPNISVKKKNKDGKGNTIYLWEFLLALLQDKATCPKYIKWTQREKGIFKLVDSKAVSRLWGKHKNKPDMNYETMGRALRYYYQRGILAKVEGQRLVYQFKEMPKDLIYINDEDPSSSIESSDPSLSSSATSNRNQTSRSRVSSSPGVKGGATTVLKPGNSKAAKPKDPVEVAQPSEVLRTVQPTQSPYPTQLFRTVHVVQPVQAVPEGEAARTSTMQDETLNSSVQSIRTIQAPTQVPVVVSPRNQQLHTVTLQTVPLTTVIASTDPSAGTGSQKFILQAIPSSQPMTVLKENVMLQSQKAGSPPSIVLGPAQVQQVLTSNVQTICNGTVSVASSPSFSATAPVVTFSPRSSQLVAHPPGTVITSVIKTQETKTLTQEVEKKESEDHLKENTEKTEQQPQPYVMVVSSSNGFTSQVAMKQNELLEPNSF
Chain of CRX (O43186 whole entry): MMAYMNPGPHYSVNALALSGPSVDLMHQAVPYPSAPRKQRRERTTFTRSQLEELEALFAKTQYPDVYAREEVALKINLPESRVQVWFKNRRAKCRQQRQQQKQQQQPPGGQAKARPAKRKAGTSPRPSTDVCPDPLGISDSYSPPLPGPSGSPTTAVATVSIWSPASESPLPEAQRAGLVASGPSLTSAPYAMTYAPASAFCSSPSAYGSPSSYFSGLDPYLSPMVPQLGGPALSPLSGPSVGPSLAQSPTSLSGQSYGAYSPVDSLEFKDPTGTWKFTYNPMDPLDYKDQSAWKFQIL

Sequence | binding signal (FLI1) | binding signal (ELK1) | binding signal (GABPA) | binding signal (ERG) | binding signal (ELF1) | binding signal (EHF) | binding signal (SPIB) | binding signal (FEV) | binding signal (ETV5) | binding signal (SPIC) | binding signal (ELF4) | binding signal (ELK4) | binding signal (ETV2) | binding signal (ELF3) | binding signal (CRX) | binding signal (ETV1) | binding signal (SPI1) | binding signal (ELK3)
GGTGTT | 1.07 fold enrichment (6-mer frequency, TF over GST control) | 1.13 fold enrichment (6-mer frequency, TF over GST control) | 1.11 fold enrichment (6-mer frequency, TF over GST control) | 1.08 fold enrichment (6-mer frequency, TF over GST control) | 1.09 fold enrichment (6-mer frequency, TF over GST control) | 1.04 fold enrichment (6-mer frequency, TF over GST control) | 1.02 fold enrichment (6-mer frequency, TF over GST control) | 1 fold enrichment (6-mer frequency, TF over GST control) | 1.09 fold enrichment (6-mer frequency, TF over GST control) | 1.09 fold enrichment (6-mer frequency, TF over GST control) | 1.09 fold enrichment (6-mer frequency, TF over GST control) | 1.13 fold enrichment (6-mer frequency, TF over GST control) | 1.13 fold enrichment (6-mer frequency, TF over GST control) | 1.03 fold enrichment (6-mer frequency, TF over GST control) | 1.01 fold enrichment (6-mer frequency, TF over GST control) | 1.04 fold enrichment (6-mer frequency, TF over GST control) |  | 
CACTGT | 1.12 fold enrichment (6-mer frequency, TF over GST control) | 1.09 fold enrichment (6-mer frequency, TF over GST control) | 1.17 fold enrichment (6-mer frequency, TF over GST control) | 1.14 fold enrichment (6-mer frequency, TF over GST control) | 1.16 fold enrichment (6-mer frequency, TF over GST control) | 1.19 fold enrichment (6-mer frequency, TF over GST control) | 1.22 fold enrichment (6-mer frequency, TF over GST control) | 1.09 fold enrichment (6-mer frequency, TF over GST control) | 1.1 fold enrichment (6-mer frequency, TF over GST control) | 1.19 fold enrichment (6-mer frequency, TF over GST control) | 1.15 fold enrichment (6-mer frequency, TF over GST control) | 1.17 fold enrichment (6-mer frequency, TF over GST control) | 1.25 fold enrichment (6-mer frequency, TF over GST control) | 1.04 fold enrichment (6-mer frequency, TF over GST control) |  | 1.11 fold enrichment (6-mer frequency, TF over GST control) | 1.11 fold enrichment (6-mer frequency, TF over GST control) | 1.03 fold enrichment (6-mer frequency, TF over GST control)
